Sampled rows, rich in hits. Any-hit rate of the full collection: about 12%.
HP1b binding inh – inhibitors of HP1-beta chromodomain binding to methylated histone tails; P83916; AlphaScreen HP1-beta / biotin-H3K9me3 peptide binding; Potency, µM (series often up to 114 µM), inactives show at the highest dose activity change, negative = inhibition, usual class: inhibitors; 390,000 tested, 0.56% active; note: nearly all actives have a fitted effect of over 70% in size
Target sequence (P83916 whole entry, looked up): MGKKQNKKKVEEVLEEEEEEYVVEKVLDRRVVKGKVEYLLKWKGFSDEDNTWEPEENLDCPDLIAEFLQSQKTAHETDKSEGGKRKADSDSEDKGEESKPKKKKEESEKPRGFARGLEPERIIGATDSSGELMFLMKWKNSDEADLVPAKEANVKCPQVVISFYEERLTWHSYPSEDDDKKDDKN
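Compound inhibition of the preformed complex between 50 nM HP1-beta and 50 nM biotinylated H3K9me3 peptide was read by AlphaScreen. Buffer was PBS pH 7.4 with 0.01% Tween-20. Incubations ran 30 min at room temperature, with 10 ug/mL donor/acceptor beads.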
Sfp inh – blocks B. subtilis Sfp PPTase activity. Potency, µM, without a hit: largest response in the series, negative = inhibition, most hits filed as inhibitors. AID 1490. Q9F4F7. 310,000 tested, 3.5% active. Biochemical Sfp PPTase activity, qHTS;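 note: the enzyme is Sfp with the accession as filed and its product quenches rhodamine fluorescence; 0% = enzyme reaction without inhibitor and -100% = no enzyme wells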
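Reaction rates are the 30-min fluorescence difference (ex 525, em 598 nm) in wells containing 15 nM Sfp, 5 uM rhodamine-CoA and 12.5 uM BHQ-2-YbbR at pH 7.6 with 10 mM MgCl2.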
BAZ2B block – inhibitors of human BAZ2B bromodomain; Q9UIF8; AlphaScreen BAZ2B-H3K14Ac peptide displacement; Potency, µM (titrated, usually from 114 µM), without a hit: top-dose activity change, negative = inhibition, usual class: inhibitors; 360,000 tested, 4.4% active; AID 504333; note: % is set by controls: 0 for no effect and ±100 for the full control effect; nearly all actives have a fitted effect of over 60% in size
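BAZ2B 50 nM plus b-H3(5-23)K14Ac 50 nM, PBS pH 7.4/0.01% Tween-20, 30 min RT; compound added (max 110 uM), 30 min RT; streptavidin donor/Ni-chelate acceptor beads 10 ug/mL final, 20 min dark; AlphaScreen read.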
G9a block – inhibitors of human histone lysine methyltransferase G9a; G9a H3K9 monomethylation, AlphaScreen, 2 h; Potency, µM (highest dose often 102 µM), inactives show top-dose activity, negative = inhibition, usual class: inhibitors; 350,000 tested, 8.8% active; AID 504332; note: % is set by controls: 0 for no effect and ±100 for the full control effect; nearly all actives have a fitted effect of over 75% in size
Target sequence (Q96KQ7 913-1193 limits assumed): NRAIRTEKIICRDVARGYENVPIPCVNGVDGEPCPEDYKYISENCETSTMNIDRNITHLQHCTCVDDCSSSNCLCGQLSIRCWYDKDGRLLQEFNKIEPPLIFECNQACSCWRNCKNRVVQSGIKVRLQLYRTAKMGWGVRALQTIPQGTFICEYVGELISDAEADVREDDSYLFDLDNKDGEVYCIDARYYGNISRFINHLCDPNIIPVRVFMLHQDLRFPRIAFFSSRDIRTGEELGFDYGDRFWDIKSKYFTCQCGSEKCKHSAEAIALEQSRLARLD
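Chemiluminescent proximity detection of H3K9 monomethylation, read after 10 min bead incubation in the dark. Reaction: 20 nM G9a, 500 nM biotin-H3K9 peptide, 20 uM SAM cofactor, 2 h, room temperature, following 15 min enzyme-compound preincubation.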
JMJD2A Tudor inh – blocks the human JMJD2A Tudor domain | AlphaScreen JMJD2A-Tudor / H3K4me3 peptide binding | Potency, µM (highest dose often 114 µM), without a hit: top-dose activity change, negative = inhibition, most hits filed as inhibitors | 390,000 tested, 4.4% active | AID 504339; note: % is set by controls: 0 for no effect and ±100 for the full control effect; nearly all actives have a fitted effect of over 50% in size
* marks the source's active call; other numbers are inactive results; ? = inconclusive; . = no result given; ! = not confirmed by another sample; [ ] = remark or other dose. Calls come from the whole dose curve; as a rule, active = well fitted curve in the direction sought with a large enough effect; inconclusive = small, poorly fitted or top-dose-only effect, or another doubt; inactive = no such curve, though single readings can be large; an effect the other way counts as inactive or inconclusive. Potency is the fitted concentration of half-maximal effect.

SMILES	HP1b binding inh	Sfp inh	BAZ2B block	G9a block	JMJD2A Tudor inh
Cc1ccc(NC(=O)C(Cc2ccccc2)n2cccc2)cc1 (stereo not drawn)	5%	3%	-38%	8%	-11%
CCCCNC(=S)Nc1ccc(OC)nc1	-6%	8%	-15%	56µM*	-9%
COc1ccc2c(c1)-c1nc(NC(=O)c3ccccc3F)sc1CC2	69%	.	-5%	0%[59 µM]	7%
O=C(CCCCn1cnc2c(=S)nc[nH]c21)Nc1ccc(C(=O)O)cc1	71µM*	.	.	.	1.4µM*
O=C(CCOc1ccccc1)Nc1ccc([N+](=O)[O-])cc1	36%	-1%	-12%	3%	-13%
CCc1ccccc1NC(=O)CCC(=O)N1CC(C)Oc2ccc(C)cc21 (stereo not drawn)	22%	.	1%	1%[59 µM]	-15%
Cc1cccc(-n2c(SCC(=O)N3CC(=O)Nc4ccccc43)nc3ccccc3c2=O)c1	6%	-24%	-8%	.	-18%
COc1cc(/C=N/n2c(C3CCCCC3)n[nH]c2=S)cc(Br)c1O	18%	9%	-29%	25µM*	13µM*
CC1CCC2(CC1)NC(=O)N(NC(=O)c1ccc(OC(C)C)cc1)C2=O (stereo not drawn)	11%	.	-2%	-6%	-11%
Cc1cc2c(cc1C)NC(CC(=O)NCc1ccccc1)C(=O)N2 (stereo not drawn)	20%	-13%	7%	3.2µM*	-24%
CCOC(=O)c1ccc(-c2ccc(-c3cc(=O)oc4cc(OC)c(OC)c(OC)c34)cc2)cc1	56%	-11%	.	13%[59 µM]	-12%
COc1ccc(C(=O)C(OC(=O)CNC(=O)c2ccco2)c2ccccc2)cc1 (stereo not drawn)	8%	79µM*	-38%[57.1 µM]	50µM*	-16%
Cc1cc(C(=O)COC(=O)C2=NNC(=O)CC2)c(C)n1-c1ccc(OC(F)F)cc1	-14%	-20%	-7%	50µM*	?
CCN(CC)c1ccc(N)cc1S(=O)(=O)Nc1ccc(OC)cc1	?	-25%	?	?	-25%
O=C1C=C(c2ccccc2)OC2(CCCC2)O1	42%	12%	2%	?	34%
C=CCOc1c(Br)cc(CNc2ccc(NC(=O)C(C)C)c(OC)c2)cc1OCC	-2%	?	22%	6.3µM*	?
O=C(CN1C(=O)NC2(CCCC2)C1=O)OCc1cc(=O)n2cc(Br)ccc2n1	?	9%	?	?	50µM*
CCCCc1nc2ccccc2n2c(-c3ccc(OC)cc3)c3c(=O)n(C)c(=O)n(C)c3c12	97%	.	26%	47%[59 µM]	10%
CCOC(=O)C1=C(C)NC(=S)NC1c1ccc(-c2cccc(Cl)c2C)o1 (stereo not drawn)	38%	56µM*	3%	27%[0.501 µM]	-23%
CCC(C)C1/C=C\CCCC(=O)N1Cc1ccc(C)cc1 (stereo not drawn)	.	-14%	.	7%	.
S=c1[nH]nc(-c2ccc(Cl)cc2)n1-c1cccnc1	42%	-18%	-16%	10µM*	8.9µM*
Cc1ccn2c(NCc3ccc4c(c3)OCO4)c(-c3ccc(O)cc3)nc2c1	14%	-9%	3%	11%[59 µM]	-2%
CCOC(=O)C1CCN(C(=O)Cn2cnc3sc(C)c(S(=O)(=O)N4CCCCC4)c3c2=O)CC1	32%	22%	6%	50µM*	-2%
C=CCn1cccc(C(=O)Nc2ccc(Cl)cc2)c1=O	46%	6%	9%	10%	14%
Cc1noc(C)c1-c1ccc2ncnc(NCc3cccc(Cl)c3)c2c1	.	-19%	.	.	-12%
SMILES	HP1b binding inh	Sfp inh	BAZ2B block	G9a block	JMJD2A Tudor inh
COc1ccc(NC(=O)c2c(NCc3cccs3)sc3c2CCCC3)c(OC)c1	-4%	.	?	?	?
Cc1ccc(S(=O)(=O)N2CCN(c3nc(-c4ncco4)nc4ccccc34)CC2)cc1	1%	.	.	.	-35%
Oc1ccc(Cn2ccnc2)c2cccnc12	20%	19%	0.71µM*	?	2µM*
COC(=O)c1ccc(C(NC(=O)OCc2ccccc2)/C(=C/[C@@H](C)C(=O)NCCc2c[nH]c3ccccc23)c2cccnc2)cc1 (stereo partly drawn)	.	18%	.	.	.
Cc1oc(C)c2c(=O)cc(-c3ccc4c(c3)OCO4)cc(OC(=O)c3cccc(Br)c3)c12	6%	.	-29%	?	-33%
Cc1ccc(Cn2c(CCNC(=O)c3cccc(C)c3)nc3ccccc32)cc1	10%	.	-3%	-26%[59 µM]	-22%
O=C(COC(=O)Cc1ccc(Cl)c(Cl)c1)NCc1ccco1	6%	.	?	?	-16%
O=C(c1ccncc1)c1ccc(N2CCN(C3CC(=O)N(Cc4cccs4)C3=O)CC2)cc1 (stereo not drawn)	41%	9%	-17%	1%	-17%
O=C1C=C(c2ccccc2)CC(c2cccs2)C1n1cnc([N+](=O)[O-])c1 (stereo not drawn)	?	-15%	-36%	45µM*	-13%
CCOc1ccc2ncc(S(=O)(=O)c3ccccc3)c(N3CCN(c4ccc(OC)cc4)CC3)c2c1	?	-3%	10µM*	?	?
Cc1nn(-c2ccccc2)c(OC(=O)c2ccc(Cl)cc2)c1S(=O)(=O)c1ccccc1	20%	.	-30%	?	-24%
CC(C)(c1ccccc1)c1ccc(OCC2CO2)cc1 (stereo not drawn)	135%	7%	111%	258%	190%
CC(OC(=O)CCc1nc2ccccc2[nH]c1=O)C(=O)c1ccccc1 (stereo not drawn)	30%	9%	11%	79µM*	5%
NC(=O)c1cc(S(=O)(=O)NCc2cccs2)cs1	45%	13%	1%	22%[59 µM]	4%
CN1C(=O)c2oc3ccccc3c(=O)c2C1c1ccncc1 (stereo not drawn)	10%	?	-23%	8.9µM*	56µM*
COc1ccc(NC(=O)c2cc(-c3ccco3)on2)cc1OC	-18%	-18%	2%	50µM*	-17%
O=C(CSc1nnc(NC(=O)c2cccc(F)c2)s1)NCC1CCCO1 (stereo not drawn)	27%	2%	-5%	.	-8%
N#CC1=C(N)Oc2ccc3ccccc3c2C1c1cccnc1 (stereo not drawn)	31%	2%	-38%	45µM*	-18%
Cc1ccc(-n2c(O)c(/C=N/n3cnnc3)c3ccccc3c2=O)cc1	-4%	8%	50µM*	?	56µM*
S=c1[nH]nc(C2COc3ccccc3O2)o1 (stereo not drawn)	17%	-4%	8%	32µM*	-22%
CCc1cccc(CC)c1-n1nnc2c(sc3nc(C)cc(C)c32)c1=O	10%	.	-1%	7%[59 µM]	-31%
N#CC1=C(N)N=C(SCc2cccc3ccccc23)C(C(N)=O)C12CCCCC2 (stereo not drawn)	-34%	0%	?	45µM*	56µM*
CCOc1cc(CN2CCCCCC2)ccc1OC	-14%	-7%	?	.	2.2µM*

From PubChem
